Laboratory results published in paper PMC5540273 (PLoS ONE, 2017).

Test system: T1, LOK
T1 construct: gene STK10
Settings: concentration: 1 μM, replicates: in singlicate; n = 1
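Further: KINOMEscan kinase panel screen.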

Row | Structure (SMILES) | %Inh [%]
1 | Nc1ncnc2c1nc(-c1ccccc1)n2-c1ccccc1 [SKF-97293] | 21
2 | CC(=O)Nc1nc2cnc(Nc3cc(NC(=O)c4cccc(C5(C#N)CC5)c4Cl)ccc3C)nc2s1 | 54
3 | c1ccc(Oc2ccc(Nc3ccnc4cc(-c5ccc(CNCCN6CCOCC6)o5)ccc34)cc2)nc1 [GW567145] | 30
4 | Cn1cc(-c2[nH]c3cc(NC(=O)[C@H](N)C4CCCCC4)cc4c3c2C=NNC4=O)cn1 | 17
5 | CC(C)c1nc(-c2cccc(NS(=O)(=O)c3c(F)cccc3F)c2F)c(-c2ccnc(Nc3ccc(N4CCOCC4)nc3)n2)s1 [GSK2008607] | 99.8
6 | COc1cc(Nc2nccc(-c3c(-c4cccc(NC(=O)c5c(F)cccc5F)c4)nn4ccccc34)n2)cc(OC)c1OC [GSK323521] | 85
7 | COc1cc(Nc2nccc(N3CCC(NC(=O)c4cc5ccccc5s4)C3)n2)cc(OC)c1OC (stereo not drawn) [GSK1379760] | 84
8 | Fc1ccc(-c2ncn(C3CCNCC3)c2-c2ccnc(Oc3ccc(-c4ccccc4)cc3)n2)cc1 [SB-245391] | 21
9 | COc1cc2c(cc1OCCN1CCNCC1)ncc1c3ccc(C#N)cc3[nH]c21 | 42
10 | Cl.Cl.NCC(NCc1ccc(-c2ccnc3[nH]ccc23)s1)c1ccccc1 (stereo not drawn) [GSK1321565] | 29
11 | O=c1[nH]cc(-c2ccc(N3CCOCC3)cc2)c2sc(-c3cn[nH]c3)cc12 [GSK2276055] | 0
12 | O=C(Nc1cccc(-c2nn3ccccc3c2-c2ccnc(Nc3cccc(F)c3)n2)c1)c1c(F)ccc(F)c1Cl [GSK357952] | 97.6
